Source: PubChem
KCNQ2 enhance: potentiators of rat KCNQ2 potassium channel; AID 2239, 2010; CHO-K1 KCNQ2, FluxOR thallium flux fluorescence; stronger effect = higher value; 310,000 compounds, 0.54% hits; B-score at 10 µM; Potassium voltage-gated channel subfamily KQT member 2 (Rattus norvegicus), O88943;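 active means fluorescence ratio B-score at least 3 SD of library B-scores, with initial fluorescence B-score within 3 of them, cut at about 5.3 in these data; same plate scores as AID 2156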;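 further: B-score of peak minus minimum over baseline fluorescence ratio after K+ and Tl+ stimulus; positive B-score means potentiation of KCNQ2 with more thallium influx and brighter signal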
KCNQ2 block: rat KCNQ2 potassium channel inhibitors, primary screen, cell-based, CHO-K1, FluxOR thallium flux, B-score; Potassium voltage-gated channel subfamily KQT member 2 (Rattus norvegicus), O88943; 20 min; stronger effect = lower value; B-score at 10 µM; 310,000 compounds, 1.1% hits; AID 2156, 2009;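 active means fluorescence ratio B-score at most minus 3 library SDs, with starting brightness B-score within 2 library SDs, cut at about -5.5 in these data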
KCNQ2 block conf: rat KCNQ2 potassium channel inhibitors, confirmation, cell-based, thallium flux | shares compounds with KCNQ2 block | 1,000 compounds, 57% hits | activity change, negative = inhibition, % at 10 µM | KCNQ2-expressing cells, inhibition; stronger effect = lower value | AID 493025, 2011
KCNQ1 spec: human KCNQ1 channel inhibition, counter-screen for KCNQ2 inhibitor project, cell-based, FluxOR thallium flux; activity change, negative = inhibition, % at 10 µM; shares compounds with KCNQ2 block; 1,000 compounds, 15% hits; KCNQ1-expressing cells, FluxOR thallium flux fluorescence; stronger effect = lower value;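 active means activity change at least 3 SD of negative controls below their mean in both duplicate wells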;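 further: CHO cells stably transfected with KCNQ1 and depolarized by potassium stimulus; peak minus minimum fluorescence over baseline after thallium addition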
CHO parental ctr: thallium flux change in parental CHO cells, counter-screen for KCNQ2 inhibitor project; shares compounds with KCNQ2 block; stronger effect = lower value; activity change, % at 10 µM; 1,000 compounds, 14% hits; AID 493029, 2011
KCNQ2 patch conf: rat KCNQ2 channel inhibitors, confirmation, cell-based, automated patch clamp, single concentration | 550 compounds, 49% hits | calls only at 10 µM | shares compounds with KCNQ2 block | AID 588531, 2011 | KCNQ2-expressing cells, automated patch clamp current
Numbers stand for hits; – = inactive; · = no result shown; + = active, no number. A selection: hits, their analogues and other compounds. The true share with any hit is near 1.6%. Unless noted, how the calls were made is not given here.

SMILES	KCNQ2 enhance	KCNQ2 block	KCNQ2 block conf	KCNQ1 spec	CHO parental ctr	others
CN1CCN(Cn2cc(/C=C/C(=O)c3ccccc3)c3ccccc32)CC1	–	-9.2	-34%	–	–	KCNQ2 patch conf=+
CC(C)Oc1cccc(NC(=O)c2cnccc2C(F)(F)F)c1	–	–	·	·	·
CN(C(=O)/C=C/c1ccc2c(c1)OCO2)c1ccccc1	–	-6.6	-23%	–	–	KCNQ2 patch conf=–
CCN(CC)CCNC(=O)CNC(=O)c1nn(-c2ccc(OC)cc2OC)c(=O)c2ccccc12	·	–	·	·	·
COC(=O)CC1COc2ccccc2N1C(=O)c1ccc(C(C)(C)C)cc1 (stereo not drawn)	–	-6.8	-29%	–	–	KCNQ2 patch conf=+
CSCCC(=O)N1CCN(CC(=O)N2CCCC2)CC1	·	–	·	·	·
COc1ccc(N2C3=C(CC4=C2CCCC4=O)C(=O)CCC3)cc1	·	–	·	·	·
COc1ccc(S(=O)(=O)Nc2ccc(F)cc2F)cc1C(=O)N1CCOCC1	–	–	·	·	·
CCc1c(O)nc(SCC(=O)N2CCc3cc(OC)c(OC)cc3[C@@H]2C)[nH]c1=O	·	–	·	·	·
COc1ccc(C(=O)Nc2ccnn2C2CCN(C(C)CSC)CC2)cc1 (stereo not drawn)	·	–	·	·	·
Nc1nnc(SCC(=O)c2ccccc2)s1	–	–	·	·	·
Cc1ccc(S(=O)(=O)N2CCCCC2)cc1NC(=O)COc1ccccc1F	–	–	·	·	·
CN(C(=O)c1nn(C)c2c1CSc1ccccc1-2)c1ccccc1Cl	–	-6.7	-37%	-40%	-34%	KCNQ2 patch conf=–
CCOc1ccc(-c2nc(CSCC(=O)NC3CCCc4ccccc43)c(C)o2)cc1 (stereo not drawn)	–	-8.8	-40%	-37%	-36%	KCNQ2 patch conf=+
CCN1/C(=C/C=C/c2sc3ccccc3[n+]2CC)Sc2ccccc21	–	-6.89	–	–	–
O=C(Nc1ccccc1N1CCCCC1)c1ncoc1-c1ccc(F)cc1	–	-7.1	–	–	–
COc1cc(C(=O)NCC(c2ccco2)N2CCc3ccccc32)cc(OC)c1OC (stereo not drawn)	·	–	·	·	·
COc1cc(/C=N/N=C/c2c[nH]c(=O)c(C#N)c2Nc2ccccc2)ccc1O	·	–	·	·	·
COc1cccc(NC(=O)Nc2ccc(C(C)(C)C)cc2)c1	–	-8.7	–	–	–
O=C(NC1CCN(Cc2ccccc2)CC1)c1ccccc1OCc1ccccc1	·	–	·	·	·
O=C(c1ccco1)N(CCC(c1ccccc1)c1ccco1)Cc1ccccc1 (stereo not drawn)	–	-7.7	-26%	–	–	KCNQ2 patch conf=+
O=C(Cn1cc(S(=O)(=O)Cc2ccccc2F)c2ccccc21)N1CCOCC1	–	–	·	·	·
COC(=O)c1ccc(C)c(NC(=S)NCc2ccc(Cl)cc2)c1	–	–	·	·	·
Cc1ncoc1C(=O)N1CCCC(N2CCN(c3cccc(C(F)(F)F)c3)CC2)C1 (stereo not drawn)	–	–	·	·	·
Cc1ccc(CN=c2c([N+](=O)[O-])nn(-c3cccc(Cl)c3)n2O)cc1	·	–	·	·	·
